Shown are actives, neighbours in structure and some others; about 3% of the full set was active somewhere.
Tau fibril ThT: tau fibrillization inhibition (ThT binding); AID 1460; Potency, µM (doses to about 57.4 µM), without a hit: top-dose activity, negative = inhibition, most hits filed as inhibitors; recombinant tau K18 P301L, heparin-induced fibrillization, ThT fluorescence; hit rate 2.1% among 270,000; also: nearly all actives have a fitted effect of over 55% in size
Target sequence (P10636 561-689 P618L limits assumed): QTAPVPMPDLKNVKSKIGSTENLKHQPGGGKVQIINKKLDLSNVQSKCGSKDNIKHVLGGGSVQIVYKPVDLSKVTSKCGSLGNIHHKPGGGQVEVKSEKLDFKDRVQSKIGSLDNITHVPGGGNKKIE
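Fibril formation assay: tau K18 P301L at 15 uM with trace Alexa 594 label, heparin inducer 20 uM, pH 7 sodium acetate buffer, 37 C for 6 hr; endpoint ThT signal.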
Tau fluor counter: counter-screen for tau fibril formation inhibitors; hit rate 0.93% among 280,000; Potency, µM (series often up to 57.7 µM), for the others: at the highest dose activity change, negative = decrease; AID 1463; tau K18 P301L Alexa594 fluorescence, heparin fibrillization; also: nearly all actives have a fitted effect of over 55% in size
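Human tau K18 P301L (15 uM unlabeled, 0.24 uM Alexa 594-labeled) in 100 mM sodium acetate pH 7 with 20 uM heparin, 6 hr at 37 C. ThT 30 uM added, 1 hr ambient; Alexa 594 FP and total fluorescence read at 555/632 nm.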
TR SRC2 fluor cs: alters Texas Red total fluorescence, flagging assay interference; TRb/SRC2 Texas Red total fluorescence interference; hit rate 0.29% among 280,000; Potency, µM (top dose mostly 106 µM), for the others: top-dose fluorescence change, negative = quenching; active = well fitted curve in either direction with a large enough effect; inconclusive = small, poorly fitted or top-dose-only effect
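Flags fluorescent or light-absorbing compounds by total fluorescence, S + 2P, at 555 nm excitation and 632 nm emission. Mixture: 20 nM Texas Red SRC2 peptide, 0.6 uM human TRb LBD, 1 uM T3, 5% DMSO; compound exposure 5 h at ambient temperature.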
TRb SRC2 PPI: inhibitors of human thyroid hormone receptor beta-SRC2 interaction. P10828. TRbeta-SRC2 peptide binding, fluorescence polarization; receptor liganded with 1 µM T3. Potency, µM (series often up to 106 µM), without a hit: at the top dose activity change, negative = inhibition, usual class: inhibitors. hit rate 0.065% among 280,000;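 also: plate controls were bound peptide for no effect and peptide without receptor for full effect; nearly all actives have a fitted effect of over 50% in size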
Target sequence (P10828 whole entry, looked up): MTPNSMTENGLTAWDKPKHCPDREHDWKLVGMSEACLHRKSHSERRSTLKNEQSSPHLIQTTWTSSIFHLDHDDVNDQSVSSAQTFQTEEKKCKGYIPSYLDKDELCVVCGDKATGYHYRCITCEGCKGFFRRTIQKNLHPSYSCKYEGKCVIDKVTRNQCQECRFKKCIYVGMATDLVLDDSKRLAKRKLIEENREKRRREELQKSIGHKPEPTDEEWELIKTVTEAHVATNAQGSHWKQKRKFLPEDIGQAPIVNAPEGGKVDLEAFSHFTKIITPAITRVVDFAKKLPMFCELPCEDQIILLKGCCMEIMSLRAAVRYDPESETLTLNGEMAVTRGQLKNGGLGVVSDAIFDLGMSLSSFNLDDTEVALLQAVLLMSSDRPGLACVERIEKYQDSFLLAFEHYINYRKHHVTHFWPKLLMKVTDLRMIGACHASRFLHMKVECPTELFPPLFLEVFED
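Quantitative HTS by FP: 0.6 uM TRb LBD, 20 nM labeled SRC2 20-mer, 1 uM T3, 5% DMSO; 5 hr ambient incubation; % activity per concentration and potencies from concentration series.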
Tau FP inhib: tau fibrillization inhibition (FP) | hit rate 0.39% among 280,000 | K18 P301L tau heparin fibrillization, Alexa594 FP, 6 h | Potency, µM (top dose mostly 57.7 µM), for the others: at the top dose activity, negative = inhibition, usual class: inhibitors | AID 1468 | P10636; also: nearly all actives have a fitted effect of over 55% in size
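Read-out: fluorescence polarization of Alexa 594-labeled tau (0.24 uM), 555 nm excitation, 632 nm emission. Mixtures held 15 uM unlabeled K18 P301L, compound and 20 uM heparin, pH 7 acetate buffer, incubated 6 hr at 37 C.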
An asterisk follows results filed as active; [ ] = dose if it differs, or a comment. Unless noted, calls follow the shape of the dose curve; as a rule, active = well fitted curve in the direction sought with a large enough effect; inconclusive = small, poorly fitted or top-dose-only effect, or another doubt; inactive = no such curve, though single readings can be large; an effect the other way counts as inactive or inconclusive. Unless noted, % is scaled to controls: 0 for no effect and ±100 for the full control effect; potency is read from the fitted curve at half-maximal effect.

`COCCCNC(=O)c1ccc(-n2c(-c3ccccc3)cc3c2CCC(C)C3)cc1` (stereo unspecified) gave Tau fibril ThT 15%, Tau fluor counter -23%, TR SRC2 fluor cs -5%, TRb SRC2 PPI 7% and Tau FP inhib 13µM*.
`O=C(CCc1nnc2n(Cc3ccccc3Cl)c(=O)c3ccccc3n12)Nc1ccc(F)cc1` gave Tau fibril ThT 4%, Tau fluor counter -16%, TR SRC2 fluor cs -27%, TRb SRC2 PPI -2% and Tau FP inhib -16%.
Cc1ccc(-c2nnc(Nc3cccc(Br)c3)c3ccccc23)cc1S(=O)(=O)N1CCCCC1 was read as Tau fibril ThT 4%, Tau fluor counter -13%, TR SRC2 fluor cs 4%, TRb SRC2 PPI 0% and Tau FP inhib inconclusive.
`CCn1c(SCC(=O)NNC(=O)c2ccc(OC)cc2)nnc1-c1ccco1` gave Tau fibril ThT 5.6µM*, Tau fluor counter -45%, TR SRC2 fluor cs -3%, TRb SRC2 PPI -8% and Tau FP inhib 0%[2.34 µM].
For O=C1NC(=Nc2ccc(O)cc2)S/C1=C/c1ccco1 the results were Tau fibril ThT inconclusive, Tau fluor counter inconclusive, TR SRC2 fluor cs -8%, TRb SRC2 PPI 3% and Tau FP inhib -10%.
Screening CC1=NN(c2nc(-c3ccc(C)cc3)cs2)C(=O)C1N=Nc1ccc(C(N)=O)cc1 (stereo unspecified) returned Tau fibril ThT 2.8µM*, Tau fluor counter inconclusive, TR SRC2 fluor cs -5%, TRb SRC2 PPI -5% and Tau FP inhib 6%.
For COc1cccc(Nc2sc(C(=O)c3ccc(Cl)cc3)c(N)c2C(=O)NCc2ccc(C)cc2)c1 the results were Tau fibril ThT inconclusive, Tau fluor counter inconclusive, TR SRC2 fluor cs 3%, TRb SRC2 PPI 9% and Tau FP inhib 7%.
`O=C(NCCc1ccccc1)c1cc(Sc2cccc(Cl)c2)nc2ccccc12` gave Tau fibril ThT -5%, Tau fluor counter -16%, TR SRC2 fluor cs 0%, TRb SRC2 PPI -1% and Tau FP inhib -6%.
O=C(CSc1nnc(NC2CCCCC2)s1)Nc1ccc2c(c1)C(=O)c1ccccc1C2=O was read as Tau fibril ThT inconclusive, Tau fluor counter 8.9µM*[quencher], TR SRC2 fluor cs -4%, TRb SRC2 PPI 5% and Tau FP inhib inconclusive.
Cc1cc(-c2ccco2)n(-c2ccccc2)n1 was read as Tau fibril ThT 32µM*, Tau fluor counter -14%, TR SRC2 fluor cs 3%, TRb SRC2 PPI -12% and Tau FP inhib inconclusive.
For CC(C)NC(=O)c1ccc(-n2c(-c3ccccc3)cc3c2CCCC3)cc1 the results were Tau fibril ThT 0%, Tau fluor counter -16%, TR SRC2 fluor cs -16%, TRb SRC2 PPI -1% and Tau FP inhib inconclusive.
`CCN(CC)c1ccc(NC(=O)/C=C\c2ccccc2Cl)cc1` gave Tau fibril ThT 4µM*, Tau fluor counter 8.9µM*[quencher], TR SRC2 fluor cs -2%, TRb SRC2 PPI 2% and Tau FP inhib 23%.
Cc1nc(NC(=O)c2ccccc2)sc1-c1csc(Nc2ccc(Cl)cc2)n1 was read as Tau fibril ThT 5µM*, Tau fluor counter 8.9µM*[quencher], TR SRC2 fluor cs 6%, TRb SRC2 PPI -1% and Tau FP inhib 5%.
Screening O=C1/C(=C\c2ccc3c(c2)OCO3)CCC/C1=C/c1ccc2c(c1)OCO2 returned Tau fibril ThT 4.5µM*, Tau fluor counter -23%, TR SRC2 fluor cs -1%, TRb SRC2 PPI -13% and Tau FP inhib -7%.
Cc1cc(C)nc(/N=c2/ssnc2Cl)c1 was read as Tau fibril ThT 4µM*, Tau fluor counter -21%, TR SRC2 fluor cs -2%, TRb SRC2 PPI 3% and Tau FP inhib 8.9µM*.
Screening CCC(C(=O)NCCc1ccc(OC)c(OC)c1)n1nc(C)c2sc3ccccc3c2c1=O (stereo unspecified) returned Tau fibril ThT inconclusive, Tau fluor counter -25%, TR SRC2 fluor cs -2%, TRb SRC2 PPI 4% and Tau FP inhib 4%.
O=C1C2=C(NC(=S)NC2c2ccc(Cl)cc2)NC(c2ccc(Cl)cc2)N1c1ccc(Cl)cc1 (stereo unspecified) was read as Tau fibril ThT 32µM*, Tau fluor counter inconclusive, TR SRC2 fluor cs 0%, TRb SRC2 PPI -8% and Tau FP inhib inconclusive.
Screening Cc1ccc2oc(-c3cc(NC(=O)CC(C)C)ccc3Cl)nc2c1 returned Tau fibril ThT 3%, Tau fluor counter -28%, TR SRC2 fluor cs 0%, TRb SRC2 PPI -3% and Tau FP inhib inconclusive.
CCCCc1nc2c(c3c1C[C@H](C)OC3)CN(S(=O)(=O)c1ccc(C#N)cc1)CC2 was read as Tau fibril ThT 4%[11.5 µM], Tau fluor counter -5%[11.6 µM], TR SRC2 fluor cs -4%[11.2 µM], TRb SRC2 PPI -2%[11.2 µM] and Tau FP inhib -14%[11.6 µM].
`CCN1CCN(c2csc3ccc(Cl)cc3c2=O)CC1` gave Tau fibril ThT inconclusive, Tau fluor counter -28%, TR SRC2 fluor cs 5%, TRb SRC2 PPI 7% and Tau FP inhib -3%.
For CCCCN(Cc1cc2ccccc2[nH]c1=O)C(=O)c1cccc(Cl)c1 the results were Tau fibril ThT 2%, Tau fluor counter -9%, TR SRC2 fluor cs 1%, TRb SRC2 PPI -2% and Tau FP inhib -2%.
Screening Cc1ccc(O)c(N)c1 returned TR SRC2 fluor cs -1% and TRb SRC2 PPI 2%.
CC(=O)O[C@@H]1C(CO[Si](C)(C)C(C)(C)C)=C(Br)C(=O)[C@@H]2O[C@]12C was read as Tau fibril ThT 28µM*, Tau fluor counter -26%, TR SRC2 fluor cs 1%, TRb SRC2 PPI 0% and Tau FP inhib inconclusive.
Screening O=C(Nc1ccccc1)/C(=C/c1ccccc1)c1ccccc1 returned Tau fibril ThT -21%, Tau fluor counter inconclusive, TR SRC2 fluor cs 0%, TRb SRC2 PPI -4% and Tau FP inhib 20µM*.
Screening O=C(CCc1ccc(S(=O)(=O)N2CCOCC2)cc1)N/N=C/c1ccc(F)cc1F returned Tau fibril ThT 3%, Tau fluor counter -8%, TR SRC2 fluor cs 0%, TRb SRC2 PPI -5% and Tau FP inhib -8%.
`COc1ccccc1CNC(=O)Cn1c(-c2cccs2)cc2cc(F)ccc21` gave Tau fibril ThT 2%, Tau fluor counter -4%, TR SRC2 fluor cs 4%, TRb SRC2 PPI 10% and Tau FP inhib -9%.
COc1ccc(/C=N/NC(=O)Cc2csc(Nc3cccc(C(F)(F)F)c3)n2)c(OC)c1 was read as Tau fibril ThT -13%, Tau fluor counter inconclusive, TR SRC2 fluor cs 2%, TRb SRC2 PPI 2% and Tau FP inhib 13%.
O=C(Nc1nc(-c2ccccn2)cs1)c1cc(Cl)ccc1[N+](=O)[O-] was read as Tau fibril ThT inconclusive, Tau fluor counter -22%, TR SRC2 fluor cs -6%, TRb SRC2 PPI -1% and Tau FP inhib 4%.
Screening O=C(/C=C/c1c[nH]c2ccccc12)c1ccccc1 returned Tau fibril ThT 9%, Tau fluor counter 0%, TR SRC2 fluor cs -1%, TRb SRC2 PPI 1% and Tau FP inhib inconclusive.
